Holding throughout (experiment): NCI-60 one-dose screen, 48 h (100 = growth as untreated, 0 = no growth, -100 = all killed)
Assay [1] concerns UACC-62 melanoma.
For assay [2], the system named is TK-10 renal.
Assay [3] relates to HCT-15 colon. The settings on record: 10 µM unless noted.
The test system of assay [4] is HT29 colon. The conditions noted are these: 10 µM unless noted.
Assay [5] deals with SNB-75 CNS. The settings on record: 10 µM unless noted.
Assay [6] concerns SNB-19 CNS. The conditions noted are these: 10 µM unless noted.
Assay [7] concerns U251 CNS. The conditions noted are these: 10 µM unless noted.
The test system of assay [8] is PC-3 prostate. The settings on record: 10 µM unless noted.
The test system of assay [9] is LOX IMVI melanoma. The settings on record: 10 µM unless noted.
In assay [10] the test system is SK-MEL-28 melanoma. The settings on record: 10 µM.
Assay [11] has as its system SK-MEL-2 melanoma. The conditions noted are these: 10 µM unless noted.
In assay [12] the test system is EKVX NSCLC. The settings on record: 10 µM unless noted.
Assay [13] relates to SN12C renal. The settings on record: 10 µM unless noted.
The test system of assay [14] is UO-31 renal. The conditions noted are these: 10 µM unless noted.
For assay [15], the system named is CAKI-1 renal. The settings on record: 10 µM unless noted.
For assay [16], the system named is A498 renal. The conditions noted are these: 10 µM unless noted.
Assay [17] relates to HL-60(TB) leukemia. The conditions noted are these: 10 µM unless noted.
Assay [18] has as its system MOLT-4 leukemia. The conditions noted are these: 10 µM unless noted.
For assay [19], the system named is SK-MEL-5 melanoma. The settings on record: 10 µM unless noted.
For assay [20], the system named is SR leukemia. The settings on record: 10 µM unless noted.

Each structure is given as a SMILES string. Values joined by “and” are separate entries in the source; they are usually repeats but may differ in a detail not shown here. Equal values may be shown once. The panel holds about 83,000 compounds, 20% with a hit somewhere; the sample as a whole holds those more often.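 Percent growth is the endpoint: 0 to 100 indicates growth inhibition (40 means 60% inhibition), 0 means no net growth, and negative values indicate cell death.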 Unmarked numbers belong to inactive results. Active and inactive are the calls of the source. How the source made its calls: active means growth percent below 10; inactive means the rest.

Take `CC1CCC2(NC1)OC1CC3C4CCC5CC(OC6OC(CO)C(OC7OC(CO)C(O)C(OC8OCC(O)C(O)C8O)C7OC7OC(CO)C(O)C(O)C7O)C(O)C6O)CCC5(C)C4CCC3(C)C1C2C` (stereo not given): the growth in [1] (100 µM) was -77.3% (active) and -86.4% (active); in assay [2] (100 µM) it was -97.4% (active) and -87.3% (active).

Take `CC[n+]1c(-c2ccccc2)c2cc(N)ccc2c2ccc(N)cc21`: the growth in assay [3] was 88.9%; in assay [4], 9.77% (active); in assay [5], -88.5% (active); in assay [6], -5.17% (active); in assay [7], -2.55% (active); in [8], 20.9%. The growth in [1] (10 µM) is -81.3% (active); in assay [9], 13.5%; in assay [10] it was -42.9% (active); in [11] it was -60.1% (active); in assay [12], 1.88% (active); in [13] it was -16.5% (active). Besides, the growth was 63.5% in [14]; 42% in assay [2] (10 µM); 81% in [15]; 60.4% in assay [16]; 23.7% in assay [17]; 23.7% in [18].

Take `CC[C@](O)(C(=O)O)c1cc2n(c(=O)c1CO)Cc1cc3ccccc3nc1-2`: the growth in [3] is -5.77% (active); in [4] it was -31.3% (active); in assay [5], -33.5% (active); in [6] it was 1.96% (active); in assay [7] it was 1.58% (active); in assay [8], -8.14% (active). The growth in assay [19] was -94.2% (active); in assay [1] (10 µM) it was -68.6% (active); in [9], -40.9% (active); in assay [11] it was -20.9% (active); in assay [12] it was 10.2%; in [13], 17%. The growth in [14] is -61% (active); in assay [2] (10 µM), 6.69% (active); in assay [15], -28.8% (active); in assay [16], -76.5% (active); in assay [17] it was -44.6% (active); in [18], -38.3% (active). Besides, the growth in assay [20] was -20.3% (active).

With `NCCc1ccc(OCc2ccccc2)c(OCc2ccccc2)c1`, the growth is 75.3% in [3]; 55% in [4]; 63.9% in assay [5]; 94.5% in assay [6]; 44.3% in [7]; 74.1% in [8]. The growth in assay [19] is 89.3%; in [1] (10 µM), 95.9%; in [9], 63.2%; in assay [10], 97.3%; in assay [11], 87.4%; in assay [13], 86.6%. Besides, the growth in assay [14] is 51.2%; in assay [2] (10 µM) it was 107%; in assay [15] it was 81.6%; in [16], 79%; in [17] it was 51.4%; in [18] it was 78.1%. Also, the growth in assay [20] was -27.5% (active).

`c1ccc2c(c1)[nH]c1c2cc[n+]2cc3c(cc12)CCCC3`: the growth in assay [17] is 13.5%.

Consider `Cc1ccc(C(=O)OC(C(=O)O)C(OC(=O)c2ccc(C)cc2)C(=O)O)cc1` (stereo not given) (tested in a mixture with another compound), for which the growth is 16.3% in assay [3]; 23% in assay [4]; 55% in assay [5]; 54.3% in assay [7]; 29.4% in assay [8]; 14.7% in assay [19]. The growth in assay [1] (10 µM) is 45%; in assay [9], 56.2%; in assay [10], 57.7%; in [11], 77.1%; in assay [12], 32.7%; in assay [13], 38.5%. Further, the growth was 93.2% in assay [2] (10 µM); 50.7% in [15]; 77.7% in [16]; 23.5% in [17]; 35.9% in assay [18].

Consider `CC[C@@]1(O)C(=O)OCc2c1cc1n(c2=O)Cc2cc3ccccc3nc2-1`, for which the growth in assay [3] was -18.7% (active); in assay [4], -31.8% (active); in [5] it was -41.8% (active); in assay [6], -0.517% (active); in assay [7] it was -31.6% (active); in [8] it was -22.3% (active). Further, the growth in assay [19] is -83.9% (active); in assay [1] (10 µM), -49.1% (active); in assay [9] it was -62.4% (active); in [11], -20.7% (active); in assay [12], 13.5%; in assay [13], 13.5%. Besides, the growth is -59.6% (active) in [14]; -8.5% (active) in assay [2] (10 µM); -37.9% (active) in assay [15]; -77.4% (active) in assay [16]; -17.4% (active) in assay [18]; -3.04% (active) in assay [20].

Turning to `CO[C@H](/C(C)=C/C=C/C(C)=C/c1coc(C)n1)[C@H](C)[C@H]1C[C@@H](O)[C@@]2(C)O[C@H]2/C=C/[C@@H](C)[C@@H]2C[C@@H](CC(=O)O2)C[C@H]2O[C@@H]2C(=O)O1`, the growth in assay [3] was -31% (active); in assay [4], -23.2% (active); in [5] it was -46.7% (active); in [6], 21.2%; in assay [7], 3.46% (active); in [8] it was -14.4% (active). Moreover, the growth in assay [19] is -18.7% (active); in assay [1] (10 µM), 8.74% (active); in assay [9], 13.1%; in [11], 51.4%; in assay [12], 39.6%; in [13], 48.7%. Also, the growth in [14] is 20.7%; in assay [2] (10 µM), 37.2%; in assay [15], 15%; in assay [16], 26.1%; in assay [17], -36.9% (active); in assay [18] it was 9.7% (active). In addition, the growth in assay [20] is -4.11% (active).

As to `COC1=C(C)C(=O)C2=C(C1=O)C(CO)N1C(C#N)C3CC4C(C1C2N1CCOC41)N3C` (stereo not given), the growth was -29.8% (active) in assay [3]; -47.7% (active) in assay [4]; 8.12% (active) in assay [6]; -9.96% (active) in assay [7]; -40.2% (active) in assay [8]; -90.1% (active) in assay [19]. Further, the growth is -81.2% (active) in assay [1] (10 µM); -21.2% (active) in [9]; -58.4% (active) in assay [11]; 0.181% (active) in assay [12]; 19.8% in [13]; -28.8% (active) in assay [2] (10 µM). The growth is -23.1% (active) in assay [15]; -67.7% (active) in assay [16]; -33.9% (active) in [17]; -2.61% (active) in [18]; -19.5% (active) in assay [20].
